Results as given in PubChem BioAssay (Tox21).
Where “and” joins values, the source holds several entries; their conditions need not be identical. Equal entries are not always repeated. Records with an inconclusive call do not appear. Where a call stands in place of a potency, no number is given. Calls of active or inactive are those of the source. Unless noted, the call rests on the fitted dose curve; in most records, active means well fitted activation curve with a large enough effect in the repeat runs; inconclusive means weak or mixed curves; inactive means no such curve, though single readings can be large or run the other way.
Further: nearly all actives have a fitted effect of over 15% in size.

Assay: qHTS assay for small molecule agonists of the p53 signaling pathway (AID 651631; calls by dose curve; further: potency means the concentration at half of the fitted maximal effect)
Settings: HCT-116 p53RE-bla reporter, beta-lactamase FRET ratio, 16 h; series mostly up to 73.3 µM; activation: at the top concentration
Procedure, shortened: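 p53RE-bla HCT-116 cells; compounds 16 h, 37 °C; LiveBLAzer B/G FRET substrate 2 h RT; fluorescence intensity read-out, qHTS format.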
With `CCCSc1ccc2nc(NC(=O)OC)[nH]c2c1` the Potency was 320 nM (active) and 306 nM (active).
In the case of `COCCCOc1ccnc(CS(=O)c2nc3ccccc3[nH]2)c1C` (stereo unspecified), the Potency is reported as “inactive”.
In the case of `CCCCC(CC)COC(=O)CCCCC(=O)OCC(CC)CCCC` (stereo unspecified), the “activation” value is reported as 2.91% (inactive).
In the case of `NNc1nncc2ccccc12`, the Potency is reported as “inactive”.

Assay: qHTS assay for small molecules that induce genotoxicity in human embryonic kidney cells expressing luciferase-tagged ATAD5 (AID 651632)
Settings: HEK293T ATAD5-luciferase induction, 16 h; series mostly up to 83.3 µM; activation: at the top concentration
Procedure, shortened: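 ATAD5-luc HEK293T, 2,000 cells/well; cpd or DMSO pin-transferred; 16 hr, 37C/5% CO2; Amplite 30 min RT; luminescence.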
With `CCCCC(CC)COC(=O)C(C#N)=C(c1ccccc1)c1ccccc1` (stereo unspecified) the outcome was “inactive”.
In the case of `O=C(Oc1ccccc1)c1ccccc1`, the outcome is reported as “inactive”.
In the case of `CC1CCC(C(C)C)C(O)C1` (stereo unspecified), the outcome is reported as “inactive”.
With `CCCCCCCCCCCCOCCO` the “activation” value was 1.5% (inactive).
With `O=C(O)[C@H](O)[C@@H](O)[C@H](O)[C@H](O)CO` the outcome was “inactive”.
For `O=C(O)CCCC[C@@H]1SC[C@@H]2NC(=O)N[C@@H]21`, the outcome was “inactive”.
With `CCc1ccc(CCOc2ccc(CC3SC(=O)NC3=O)cc2)nc1` (stereo unspecified) the outcome was “inactive”.
In the case of `O=C(O)c1cc(C(=O)O)cc(S(=O)(=O)O)c1`, the outcome is reported as “inactive”.
For `Cc1ccc2oc(=O)ccc2c1`, the outcome was “inactive”.
In the case of `Cc1occc(=O)c1O`, the outcome is reported as “inactive”.
With `CCN(CC)c1ccc(C(=O)c2ccccc2C(=O)O)c(O)c1` the outcome was “inactive”.
In the case of `CC(c1cc2ccccc2s1)N(O)C(N)=O` (stereo unspecified), the outcome is reported as “inactive”.
With `CC(C)c1ccc(S(=O)(=O)O)cc1` the outcome was “inactive”.
In the case of `O=C(O)c1ccccc1C(c1ccc(O)cc1)c1ccc(O)cc1`, the “activation” value is reported as -0.671% (inactive).
In the case of `OCc1cccnc1`, the outcome is reported as “inactive”.
For `COS(C)(=O)=O`, the outcome was “inactive”.
In the case of `CCCCCC/C(C=O)=C\c1ccccc1`, the outcome is reported as “inactive”.
With `CCCCCC1=CCCC1=O` the outcome was “inactive”.
With `CCCCCOC(C)=O` the outcome was “inactive”.
For `C#C[C@]1(O)CC[C@H]2[C@@H]3CCC4=CC(=O)CC[C@@H]4[C@H]3CC[C@@]21C`, the outcome was “inactive”.
In the case of `COc1ccc(NC(C)=O)cc1N`, the outcome is reported as “inactive”.
In the case of `OC[C@H]1O[C@@](CO)(O[C@H]2O[C@H](CO)[C@@H](O)[C@H](O)[C@H]2O)[C@@H](O)[C@@H]1O`, the outcome is reported as “inactive”.
With `Cc1cccnc1` the outcome was “inactive”.
For `CC1=CCC2CC1C2(C)C` (stereo unspecified), the outcome was “inactive”.
With `O=C(O)CCCCCCCCCCC(=O)O` the outcome was “inactive”.
In the case of `CCN(CC)CCCC(C)Nc1ccnc2cc(Cl)ccc12` (stereo unspecified), the outcome is reported as “inactive”.
With `CC(=O)Nc1ccccc1` the outcome was “inactive”.
With `CC(=O)CC(=O)Nc1ccccc1` the outcome was “inactive”.
With `OCC(CO)(CBr)CBr` the outcome was “inactive”.
In the case of `CC[C@H](C)C(=O)O[C@H]1C[C@@H](C)C=C2C=C[C@H](C)[C@H](CC[C@@H]3C[C@@H](O)CC(=O)O3)[C@H]21`, the outcome is reported as “inactive”.
For `O=[N+]([O-])c1ccc(/C=C/c2ccc([N+](=O)[O-])cc2S(=O)(=O)O)c(S(=O)(=O)O)c1`, the outcome was “inactive”.
With `C=C(C)C(=O)Nc1ccc(Cl)c(Cl)c1` the outcome was “inactive”.
